The target of test [1] is Mitogen-activated protein kinase 10 (Mus musculus) (UniProt Q61831). Put plainly: JNK3 AlphaScreen Assay (AID 530; active = well fitted curve in either direction with a large enough effect, not every such curve was filed as active;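 note: kinase came from lysate of stimulated human HepG2 cells; signal reports phosphorylation of biotinylated GST-cJun 1-79 at Ser73 with 10 µM ATP; % is set by controls: 0 for no effect and ±100 for the full control effect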). The method, boiled down: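 JNK3 came from HepG2 lysates pre-activated with IL-1beta and TNF-alpha and phosphorylated biotinylated GST-cJun (1-79) at 10 uM ATP, pH 7.6, room temperature. Compounds were titrated. AlphaScreen signal used anti-phospho-cJun (Ser73) antibody.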

Test [2] is described as follows: Cell Viability - N2a (AID 540).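 Note: cells exposed to compound for 40 h at 37 °C; plate controls were DMSO alone for no effect and tamoxifen control for full effect; nearly all actives have a fitted effect of over 45% in size.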 To be noted: N2a mouse neuroblastoma cell viability; at 92.2 µM (top of the series). The method, boiled down:
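First, 1500 N2a cells per well incubate 5 hr at 37 °C; next, compounds are added and incubated 40 hr at 37 °C; finally CellTiter-Glo is added and luminescence read after 20 min, with AC50 derived by Hill modeling.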

The nature of test [3]: Cell Viability - NIH 3T3 (AID 541).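 For activity change, negative = cytotoxicity: plate controls were DMSO alone for no effect and tamoxifen positive control for full effect.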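 Note: cells exposed to compound for 40 hours; nearly all actives have a fitted effect of over 25% in size.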 Note: potency is the fitted concentration of half-maximal effect. Conditions: NIH 3T3 cell viability, qHTS; activity change, negative = cytotoxicity: at 92.2 µM (top of the series). A digest of the protocol:
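AC50 values reflect concentration-dependent loss of intracellular ATP in NIH 3T3 cells after 40 hr treatment in complete culture medium, quantified by luciferase-based luminescence.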
(In qHTS, concentration-response curves come from the screen itself.)

Test [4] is described as follows: Cell Viability - HUV-EC-C (AID 542).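 Note: cells exposed to compound for 40 hours; % is set by controls: 0 for no effect and ±100 for the full control effect; nearly all actives have a fitted effect of over 35% in size.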 A digest of the protocol:
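Decrease in cellular ATP, quantified by luciferase luminescence, reflects toxicity in normal human vascular endothelial HUV-EC-C cells given compound for 40 hr in complete culture medium. Values are AC50s from concentration-response curves.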

Test [5] can be described thus: Cell Viability - H-4-II-E (AID 543).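 Note: cells exposed to compound for 40 hours; nearly all actives have a fitted effect of over 35% in size.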 Note: potency is the fitted concentration of half-maximal effect. A digest of the protocol:
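Here, cytotoxicity is measured in the rat hepatoma line H-4-II-E as loss of intracellular ATP after 40 hr compound treatment, detected by luciferase luminescence.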

A short description of test [6]: Cell Viability - SH-SY5Y (AID 544).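 Note: cells exposed to compound for 40 hours; nearly all actives have a fitted effect of over 55% in size.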 Note: potency is the fitted concentration of half-maximal effect. A digest of the protocol: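 Cytotoxicity is scored as a concentration-dependent fall in intracellular ATP in human SH-SY5Y cells treated 40 hr in complete culture medium. Potency is expressed as AC50 from a Hill equation fit.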
The nature of test [7]: Cell Viability - Renal Proximal Tubule (AID 545).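 Note: cells exposed to compound for 40 hours; 0% = DMSO only and -100% = 100 µM tamoxifen; nearly all actives have a fitted effect of over 40% in size.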 To be noted: renal proximal tubule cells viability, primary cells of rat origin; at 91.7 µM (top of the series). The method, boiled down: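 Primary rat renal proximal tubule cells (1000/well) were treated with compounds for 40 hr at 37 °C in complete medium. Intracellular ATP was measured by CellTiter-Glo luminescence, and AC50 values came from Hill-equation fits of concentration-response data.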

A short description of test [8]: Cell Viability - Mesenchymal (AID 546).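 Note: cells exposed to compound for 40 hours before reading; 0% = DMSO only and -100% = 100 µM tamoxifen.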 The method, boiled down:
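Normal human renal glomerulus-derived kidney mesenchymal cells, 1000 per well in complete medium, were treated with compounds for 40 hr at 37 °C. Viability was read as intracellular ATP by CellTiter-Glo luminescence; AC50 values came from Hill-equation fits of qHTS concentration-response data.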

Test [9] is described as follows: Cellular Toxicity (caspase-3) HepG2 (AID 654).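 Note: cells exposed to compound for 16 hours before reading; 0% = DMSO alone and 100% = caspase signal from 100 µM tamoxifen.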 The method, boiled down: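 qHTS, HepG2, 1500 cells/well, complete medium; cpd 16 h 37 °C; Caspase-Glo 3/7, 20 min RT; lum. Norm: DMSO vs 100 uM tamoxifen; AC50 Hill fit.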
Test [10] can be described thus: Cellular Toxicity (caspase-3) Jurkat (AID 655).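 Note: cells exposed to compound for 16 h at 37 °C before reading.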 A digest of the protocol:
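Jurkat cells (5000/well) in complete medium were treated with compounds for 16 hr at 37 °C, then Caspase-Glo 3/7 luminescence was read after 20 min at room temperature. Data normalized to DMSO (basal) and 100 uM tamoxifen (100%); AC50 from Hill fit.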

The nature of test [11]: Cellular Toxicity (caspase-3) HUV-EC-C (AID 656).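 Note: 0% = DMSO basal and 100% = 100 µM tamoxifen.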 The method, boiled down:
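HUV-EC-C endothelial cells, 1000/well, were pre-incubated 5 hr at 37°C, then exposed to compounds for 16 hr at 37°C. Caspase-Glo 3/7 luminescence was read after 20 min at room temperature. AC50 came from Hill fits, normalized to DMSO and 100 uM tamoxifen.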

Test [12] in a line: Cellular Toxicity (caspase-3) SHSY5Y (AID 657). Note: potency is the fitted concentration of half-maximal effect. A digest of the protocol: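 SH-SY5Y human neuroblastoma cells (1500/well) were treated with compounds for 16 h at 37 °C, then Caspase-Glo 3/7 luminescence was read after 1 h at room temperature. Data normalized to DMSO and 10 uM staurosporine; AC50 from Hill fits.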
A short description of test [13]: Cellular Toxicity (caspase-3) BJ (AID 658).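 Note: 0% = DMSO basal and 100% = 10 µM staurosporine.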 Conditions: Potency: caspase-3 activation. The method, boiled down:
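Luminescent aminoluciferin-substrate cleavage reports caspase 3/7 activity in normal human BJ fibroblasts after 16 hr compound exposure at 37 °C. Normalized to DMSO (basal) and 10 uM staurosporine (100%); AC50 from Hill fit of concentration-response.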

Test [14] in a line: Cellular Toxicity (caspase-3) MRC-5 (AID 659).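 Note: 0% = DMSO basal and 100% = 10 µM staurosporine.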 A digest of the protocol: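 Luminescence from caspase-cleaved aminoluciferin substrate (Caspase-Glo 3/7, 1 hr RT) reports caspase 3/7 activity in MRC-5 lung fibroblasts after 16 hr compound exposure. Normalized to DMSO basal and 10 uM staurosporine as 100%; AC50 from Hill fits.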
Test [15] is described as follows: Cellular Toxicity (caspase-3) Mesangial (AID 660).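 Note: combined caspase 3 and 7 activity read by Caspase-Glo luminescence; cells exposed to compound for 16 h before the caspase read.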 A digest of the protocol:
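Concentration-response qHTS: compound-induced rise in caspase 3/7 luminescence in human mesangial cells after 16 h, normalized to DMSO and 100 uM tamoxifen controls.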

The nature of test [16]: Cellular Toxicity (caspase-3) SK-N-SH (AID 661).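 For caspase-3 activation: 0% = DMSO basal and 100% = 10 µM staurosporine.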 Note: potency is the fitted concentration of half-maximal effect. To be noted: SK-N-SH caspase-3 activation, qHTS; caspase-3 activation: at 91.7 µM (top of the series), DMSO as zero, staurosporine as full. A digest of the protocol: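 Caspase 3/7 activation is measured as a luminescence increase from aminoluciferin released by substrate cleavage in SK-N-SH cells after 16 hr compound treatment; values are AC50 from concentration-response curves.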

A short description of test [17]: Cellular Toxicity (caspase-3) H-4-II-E (AID 663).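 Note: cells exposed to compound for 16 hr before readout; 0% = DMSO basal and 100% = 100 µM tamoxifen.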 A digest of the protocol: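 Luminescence from caspase-cleaved aminoluciferin substrate, read 20 min after reagent addition, reports caspase 3/7 activation in rat H-4-II-E cells after 16 hr compound exposure. Normalized to DMSO (basal) and 100 uM tamoxifen (100%); AC50 from Hill fits.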

SMILES strings stand for the structures. Values joined by “and” are separate entries in the source; they are usually repeats but may differ in a detail not shown here. Equal entries are not always repeated. Values without a mark were called inactive. Inconclusive results are not listed. Active and inactive are the calls of the source. Unless noted, calls come from the whole dose curve; as a rule, active = well fitted curve in the direction sought with a large enough effect; inconclusive = small, poorly fitted or top-dose-only effect, or another doubt; inactive = no such curve, though single readings can be large; an effect the other way counts as inactive or inconclusive.

Regarding `CO/N=C(/C(=O)N[C@@H]1C(=O)N2C(C(=O)O)=C(COC(N)=O)CS[C@H]12)c1ccco1`, the result in test [1], in test [8], in [9], in [11], in [14] and in test [15] was inactive. Besides, the result in test [17] was inactive. Also, the values for the activity change, negative = cytotoxicity in test [2], in test [3] and in [7] were 8.73%, -7.55% and 4.36%, respectively. Besides, the Potency result in [4], in test [5], in test [6], in test [10], in test [12] and in [13] was “inactive” in each case. Moreover, the Potency result in [16] was “inactive”.
As for `C[C@H](CCC(=O)O)[C@H]1CC[C@H]2[C@@H]3[C@H](O)C[C@@H]4C[C@H](O)CC[C@]4(C)[C@H]3C[C@H](O)[C@]12C`, the call in test [1], in test [8], in test [9], in [11], in test [14] and in test [15] was inactive. The call in test [17] was inactive. Moreover, the results for the activity change, negative = cytotoxicity in test [2], in test [3] and in test [7] were -9.32%, -13.2% and 5.01%, respectively. Besides, the Potency result in test [4], in test [5], in [6], in test [10], in [12] and in [13] was “inactive” throughout. The Potency entry in test [16] was “inactive”.
Consider `[O-][N+](=Nc1ccccc1)c1ccccc1`, for which the result in test [1], in test [8], in test [9], in test [11], in [14] and in [15] was inactive. Further, in test [17], the outcome was inactive. Besides, the activity change, negative = cytotoxicity is 4.21% in test [2], -5.77% in test [3] and -0.723% in test [7]. The Potency entry in [4], in [5], in test [6], in test [10], in [12] and in test [13] was “inactive” throughout. In [16], the Potency result was “inactive”.
Consider `O=P(O)(O)O`, for which the call in [1], in [8], in [9], in [11], in test [14] and in test [15] was inactive. For the same compound, the compound was called inactive in test [17]. For the same compound, the values for the activity change, negative = cytotoxicity in test [2], in [3] and in test [7] were -12.4%, -8.72% and -7.24%, respectively. For the same compound, the Potency entry in test [4], in test [5], in [6], in [10], in test [12] and in test [13] was “inactive” throughout. Further, in test [16], the Potency entry is “inactive”.
`CCCCO`: the compound was classed as inactive in test [1], in [8], in test [9], in [11], in [14] and in [15]. The compound was called inactive in [17]. For the same compound, the activity change, negative = cytotoxicity in test [2] was -5.68% and -4.88%; in [3] it was -12.4% and 2.4%; in [7], -5.24% and 3.29%. Also, the Potency result in test [4], in test [5], in test [6], in test [10], in test [12] and in [13] was “inactive” each time. Moreover, the Potency entry in test [16] is “inactive”.
With `c1ccc2ccccc2c1`, the compound was called inactive in test [1], in test [8], in test [9], in test [11], in [14] and in [15]. Further, the compound was classed as inactive in [17]. The activity change, negative = cytotoxicity in test [2] is 6.48%; in [3], 0.772%; in [7] it was 1.8%. Further, the Potency entry in [4], in [5], in test [6], in [10], in [12] and in [13] was “inactive” in each case. Moreover, the Potency result in test [16] was “inactive”.
Turning to `C/C=C/C=C/C(=O)O`, the result in [1], in test [8], in test [9], in test [11], in test [14] and in test [15] was inactive. For the same compound, the outcome in [17] was inactive. The activity change, negative = cytotoxicity in test [2] is -0.963%; in [3] it was 8.21%; in [7] it was -2.27%. In addition, the Potency result in test [4], in test [5], in test [6], in test [10], in test [12] and in test [13] was “inactive” throughout. Further, in test [16], the Potency result was “inactive”.
Turning to `O=c1n(CC2CO2)c(=O)n(CC2CO2)c(=O)n1CC1CO1` (configuration not stated), the values for the activity change, negative = cytotoxicity in test [3] and in [7] were -138% (active) and -90% (active), respectively. Besides, the Potency was 39.8 µM (active) in test [5], 0.631 µM (active) in test [6], 12.6 µM (active) in [12] and 15.8 µM (active) in test [16]. Further, the result in test [9], in test [11], in [14], in test [15] and in test [17] was inactive. Also, the Potency entry in test [13] was “inactive”.
In the case of `O.O.O.O.O.O.O.O=S(=O)([O-])[O-].[Co+2]`, the activity change, negative = cytotoxicity in test [2] was -16.8%; in test [3], -26.9%. Further, the Potency result in [4], in test [6], in test [10], in test [12], in test [13] and in test [16] was “inactive” in each case. The compound was classed as inactive in test [8], in [9], in test [11], in test [14], in test [15] and in test [17].
As to `OCl`, the compound was called inactive in test [1], in test [8], in [9], in test [11], in test [14] and in test [15]. The compound was classed as inactive in [17]. The activity change, negative = cytotoxicity in [2] is -0.881%; in test [3], -13.5%; in test [7] it was 2.44%. Moreover, the Potency entry in test [4], in test [5], in [6], in [10], in test [12] and in test [13] was “inactive” throughout. Besides, the Potency entry in test [16] was “inactive”.
Take `Oc1ccc(/C=C/c2cc(O)cc(O)c2)cc1`: the compound was classed as inactive in test [1], in test [8], in test [9], in test [11], in [14] and in test [15]. Further, the Potency in test [3] and in test [5] was 31.6 µM (active) each time. Moreover, the Potency entry in test [4], in [6], in [10], in test [12], in test [13] and in test [16] was “inactive” throughout. For the same compound, the activity change, negative = cytotoxicity in test [7] is -14.2%.

These data come from PubChem BioAssay (NCATS).
